# Source: ChEMBL document CHEMBL3433997, “St. Jude Leishmania screening dataset” (2016)
# Columns and labels:
# Format in all cases: functional
# [1] = molecular target: Solute carrier family 2, facilitated glucose transporter member 1 (Homo sapiens) (UniProt P11166); experiment: ST_JUDE_LEISH: Cytotoxicity at 2uM final concentration against transgenic Leishmania Mexicana promastigotes LmGLUT1 that are glucose transport deficient and complemented with the human glucose transporter GLUT1. Activity is measured by DNA content using SYBR green in vitro
# Chain of Solute carrier family 2, facilitated glucose transporter member 1 (Homo sapiens) (P11166 whole entry): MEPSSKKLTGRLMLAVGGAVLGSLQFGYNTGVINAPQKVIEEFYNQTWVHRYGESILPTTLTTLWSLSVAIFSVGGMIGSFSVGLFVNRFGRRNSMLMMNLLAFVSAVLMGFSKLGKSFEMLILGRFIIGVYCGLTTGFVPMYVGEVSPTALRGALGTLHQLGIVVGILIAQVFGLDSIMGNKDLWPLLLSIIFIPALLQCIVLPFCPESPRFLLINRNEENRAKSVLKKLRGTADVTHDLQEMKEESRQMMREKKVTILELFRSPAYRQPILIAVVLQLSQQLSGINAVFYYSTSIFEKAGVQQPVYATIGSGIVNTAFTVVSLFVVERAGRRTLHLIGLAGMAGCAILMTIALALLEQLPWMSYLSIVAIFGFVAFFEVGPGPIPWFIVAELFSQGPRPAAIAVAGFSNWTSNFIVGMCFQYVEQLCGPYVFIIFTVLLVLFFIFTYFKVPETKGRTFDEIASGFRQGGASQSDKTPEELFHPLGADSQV
# [2] = molecular target: Hexose transporter 1 (Plasmodium falciparum) (UniProt O97467); experiment: ST_JUDE_LEISH: Cytotoxicity at 2uM final concentration against transgenic Leishmania Mexicana promastigotes LmPfHT that are glucose transport deficient and complemented with the Plasmodium falciparum hexose transporter. Activity is measured by DNA content using SYBR green in vitro
# [3] = molecular target: Glucose transporter (Leishmania mexicana) (UniProt O61059); experiment: ST_JUDE_LEISH: Cytotoxicity at 2uM final concentration against transgenic Leishmania Mexicana promastigotes LmGT2 that are glucose transport deficient and complemented with the L. Mexicana glucose transporter 2. Activity is measured by DNA content using SYBR green in vitro
SMILES,inhibition [1] [%],inhibition [2] [%],inhibition [3] [%]
COc1ccc(CC(C)CON2C(N)=NC(N)=NC2(C)C)cc1 (stereo unspecified),4.07,4.35,4.04
Cc1cccc2sc(N(CCCn3ccnc3)C(=O)C=Cc3cccs3)nc12,12.6,12.7,6.56
COc1cccc(-c2ccc3c(-c4cccc(S(C)(=O)=O)c4)cnc(N)c3c2)c1,8.21,5.42,2.21
CC(C)(CNCc1ccc(Cl)c(Cl)c1)c1nc(-c2ccc(Cl)c(O)c2)c(-c2ccncc2)[nH]1,0.8,3.02,4.37
c1cc(CN2CCCCC2)cc(-c2csc(-c3nc4ccccc4[nH]3)c2)c1,5.65,4.57,2.67
CC1(CCN2CCC(c3c[nH]c4cnccc34)CC2)CCCc2c(Br)cccc2C1=O (stereo unspecified),54.7,25.4,95.5
O=C(Nc1ccsc1C(=O)NC1CCCCC1)c1ccc(F)cc1,0.07,-1.32,-0.45
CCCn1cnc2cc(C(=O)Nc3ccc(-c4cccc(CN(C)C)c4)cc3)ccc2c1=O,55,3.03,5.21
CCOC(=O)c1[nH]c2cc(Cl)cc(Cl)c2c1/C=C/C(=O)Nc1ccc(-c2cnc(NC(C)=O)[nH]2)cc1,-1.61,-2.31,-1.73
CCc1c(C)nc(-n2nc(C)cc2NC(=O)c2cccc3ccccc23)[nH]c1=O,-3.49,-1.41,3.73
COc1ccc(CNC(=O)c2cnc3c(O)cccc3c2Nc2cccc(NC(=O)c3ccc(Cl)c(Cl)c3)c2)cc1,74.7,78.8,76.6
O=C(Nc1ccc(-c2ccc(-c3nc4ccccc4[nH]3)s2)cc1)Nc1ccsc1,0.72,-0.46,4.17
CC(Cc1ccc(CNC(=O)NCc2ccc(CC(C)NCCc3cccc(Cl)c3)cc2)cc1)NCCc1cccc(Cl)c1 (stereo unspecified),82.9,79,18.9
COc1ccc(-c2ccc(NC(=O)c3ccc(C#N)cc3)cc2)cc1CN(C)CCN(C)C,6.36,4.84,1.19
CN1CCC(NCc2ccc(S(=O)(=O)Nc3ccc(Oc4cccc(Cl)c4)cc3)cc2)CC1,1.15,1.05,0.97
CC1(C)N=C(N)N=C(N)N1c1ccc(I)cc1,5.79,5.57,6.6
Oc1ccc(CCNCCCCNCCc2ccc(Cl)cc2)cc1O,-1.52,1.57,-2.55
CSc1sc(NC(=O)Nc2cccc(C(F)(F)F)c2)cc1C#N,1.55,1.51,1.15
CCCCCCN1CCN(Cc2cccc(NC(=O)c3cc4ccccc4s3)c2)CC1,2.76,2.43,2.42
Cc1onc(-c2ccccc2)c1-c1nc(NC2CCCC(C)C2)no1 (stereo unspecified),2.36,-1.49,3.54
O=C(NCc1ccc(Cl)c(Cl)c1)c1cccc(C2CCCN(Cc3ccc4[nH]cnc4c3)C2)c1 (stereo unspecified),0.36,2.01,-0.63
O=C(NCCCCCN1CCC(c2c[nH]c3ccccc23)CC1)c1ccc(-c2cccnc2)cc1,1.86,0.85,1.15
